Among the data in ChEMBL document CHEMBL1201862, “PubChem BioAssay data set” (2004) are Potency values, retold here.

Screen size: about 400,000 compounds; about 2,100 (0.53%) were called active. Roughly 14% stayed inconclusive and do not appear here. The rule behind the calls is not given here. Shown is part of a subset that was picked to be rich in actives.

Ataxin-2 (Homo sapiens), sequence (Q99700 whole entry): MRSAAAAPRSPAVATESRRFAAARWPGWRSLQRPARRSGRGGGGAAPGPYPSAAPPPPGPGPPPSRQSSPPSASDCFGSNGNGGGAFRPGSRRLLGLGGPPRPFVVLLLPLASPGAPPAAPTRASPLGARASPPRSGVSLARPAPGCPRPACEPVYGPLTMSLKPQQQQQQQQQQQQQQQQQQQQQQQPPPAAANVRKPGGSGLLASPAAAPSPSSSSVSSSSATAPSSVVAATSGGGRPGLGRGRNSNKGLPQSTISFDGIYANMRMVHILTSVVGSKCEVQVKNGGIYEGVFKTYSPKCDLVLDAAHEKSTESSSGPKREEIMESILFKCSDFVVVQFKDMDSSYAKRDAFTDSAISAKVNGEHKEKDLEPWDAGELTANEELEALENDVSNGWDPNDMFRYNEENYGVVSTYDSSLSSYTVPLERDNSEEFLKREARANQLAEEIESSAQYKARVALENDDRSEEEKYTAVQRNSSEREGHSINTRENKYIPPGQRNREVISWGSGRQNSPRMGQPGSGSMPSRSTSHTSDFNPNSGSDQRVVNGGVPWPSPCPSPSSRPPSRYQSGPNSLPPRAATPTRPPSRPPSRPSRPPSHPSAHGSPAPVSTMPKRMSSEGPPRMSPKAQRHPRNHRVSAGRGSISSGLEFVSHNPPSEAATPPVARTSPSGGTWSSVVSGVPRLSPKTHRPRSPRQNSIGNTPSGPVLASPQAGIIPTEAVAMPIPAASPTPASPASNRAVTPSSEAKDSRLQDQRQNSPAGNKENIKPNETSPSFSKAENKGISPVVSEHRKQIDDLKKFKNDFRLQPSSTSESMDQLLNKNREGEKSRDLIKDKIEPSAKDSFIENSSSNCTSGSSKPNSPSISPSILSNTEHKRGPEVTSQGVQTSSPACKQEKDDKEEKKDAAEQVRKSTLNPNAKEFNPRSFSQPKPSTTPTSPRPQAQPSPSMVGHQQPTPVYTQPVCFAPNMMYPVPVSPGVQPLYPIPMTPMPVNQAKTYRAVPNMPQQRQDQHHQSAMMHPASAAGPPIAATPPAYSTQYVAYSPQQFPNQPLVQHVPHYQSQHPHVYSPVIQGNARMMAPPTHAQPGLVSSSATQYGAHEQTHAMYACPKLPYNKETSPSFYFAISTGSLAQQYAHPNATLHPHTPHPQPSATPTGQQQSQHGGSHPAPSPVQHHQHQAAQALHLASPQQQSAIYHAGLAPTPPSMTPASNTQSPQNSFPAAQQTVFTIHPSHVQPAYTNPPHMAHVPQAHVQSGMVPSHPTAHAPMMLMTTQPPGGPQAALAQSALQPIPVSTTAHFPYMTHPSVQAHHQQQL

This test concerns the target Ataxin-2 (Homo sapiens) (UniProt Q99700). The test can be described thus: qHTS for Inhibitors of ATXN expression. It is filed as functional.
For the compound `Cc1ccc(-c2cc(C#N)c(=O)n(Cc3c(Cl)cccc3Cl)c2)cc1`, the Potency entry is “inactive”.

With `O=C(O)CN1C(=O)/C(=C\c2cccc(OCc3ccc(Cl)cc3)c2)SC1=S`, the Potency result was “inactive”.

With `CSC1=NCCN1S(=O)(=O)c1ccc(C)cc1`, the Potency result was “inactive”.

Turning to `O=C(C=Cc1ccccn1)c1ccccc1O`, the Potency is 39.8 µM (active).

`COc1ccc(-c2sc(C(=O)c3ccc(Cl)cc3Cl)cc2CC(=O)O)cc1`: the Potency entry was “inactive”.

Regarding `Cc1ccccc1C1N=C2Oc3ccccc3C=C2C(=O)N1` (stereo not given), the Potency entry is “inactive”.

Regarding `O=C1/C(=C\c2cccc(O)c2O)SC(=S)N1Cc1ccccc1`, the Potency was 31.6 µM (active).

In the case of `COc1ccc(/C=C/C(=O)N(C)c2ccccc2C(=O)O)cc1`, the Potency result was “inactive”.

For `O=c1c2ccccc2[nH]c2ccccc12`, the Potency entry is “inactive”.

Turning to `CCC(C)n1c(=N)c(C(=O)NC2CCCC2)cc2c(=O)n3ccccc3nc21` (stereo not given), the Potency entry is “inactive”.

For the compound `Nc1c(N(CCC2=CCCCC2)C(=O)COc2ccc(F)cc2Cl)c(=O)[nH]c(=O)n1Cc1ccccc1`, the Potency is 11.9 µM (active).

For `CSc1nnc(N2C(=O)C(O)=C(C(=O)c3ccco3)C2c2ccc(F)cc2)s1` (stereo not given), the Potency result was “inactive”.

On to `CCOC(=O)c1ccc(NC(=O)N2C3CCCC2CC(NC(C)=O)C3)cc1` (stereo not given), for which the Potency entry is “inactive”.

As to `Cc1ccc(S(=O)(=O)N(CC(O)Cn2c3ccccc3c3ccccc32)c2cccc(C(=O)NCCO)c2)cc1` (stereo not given), the Potency is 35.5 µM (active).

On to `COc1cccc(/C=N/NC(=O)c2c(C)nc3ccc(Cl)cn23)c1OC`, for which the Potency entry is “inactive”.

Consider `COCCNc1cc(C)nc2cc(-c3ccc(C)cc3)nn12`, for which the Potency entry is “inactive”.

As for `Cc1cc(C(=O)CCl)c(C)n1-c1cccc(S(=O)(=O)N2CCOCC2)c1`, the Potency is 21.2 µM (active).

Turning to `Cn1nc(-c2ccccc2)c2nc3ccccc3nc21`, the Potency entry was “inactive”.

For the compound `COc1ccc([N+](=O)[O-])c(S(=O)(=O)c2ccccc2)n1`, the Potency is 7.52 µM (active).

With `Cc1ccc(C2=CC(c3c(F)cccc3Cl)n3ncnc3N2)cc1C` (stereo not given), the Potency entry is “inactive”.

On to `O=C(NC(Cc1ccccc1)C(=O)Oc1ccc2c(C(F)(F)F)cc(=O)oc2c1)OCc1ccccc1` (stereo not given), for which the Potency entry was “inactive”.

`Cc1ccc2nc3c(cc(C(=O)NCCc4ccccc4)c(=N)n3CCCN3CCOCC3)c(=O)n2c1`: the Potency result is “inactive”.

For `SC1=C2CCCCCC2=NC2(CCCCCC2)S1`, the Potency was 44.7 µM (active).

Take `CCN(CC)CCOC(=O)c1ccc(NC(=O)CCCN2C(=O)/C(=C\c3cccs3)SC2=S)cc1`: the Potency was 31.6 µM (active).

Consider `NNC(=O)c1oc2nc(-c3ccc(Cl)cc3)cc(-c3ccccc3)c2c1N`, for which the Potency result is “inactive”.

For the compound `O=c1ccc2cc(O)c(O)cc2o1`, the Potency result is “inactive”.

Consider `CCCc1cc(C(=O)Cc2nc3ccccc3s2)c(O)cc1O`, for which the Potency result was “inactive”.

Turning to `CCCCCCc1cc2cc(C(=O)NC)c(=N)oc2cc1O`, the Potency result is “inactive”.

Turning to `CC(C)CCN1C(=O)c2cccc3c(N)ccc(c23)C1=O`, the Potency entry is “inactive”.

`CCOc1cc(Br)c(/C=C2/C(=O)N(C)C(=S)N2CC(=O)OC)cc1OC`: the Potency entry was “inactive”.

Regarding `O=C(N/N=C/c1ccc(-c2ccc([N+](=O)[O-])cc2)o1)C(O)c1ccccc1` (stereo not given), the Potency result was “inactive”.

Consider `CC1(Cc2cccc(C(F)(F)F)c2)C(=O)Nc2ccc(-c3ccc(F)c(Cl)c3)cc21` (stereo not given), for which the Potency is 39.8 µM (active).

Take `CC(=O)c1cc2c(cc1NC(=O)CSc1nc3cc(C)ccc3[nH]1)OCO2`: the Potency entry is “inactive”.

For the compound `CS(=O)(=O)c1ccc(C(=O)NCCN2C(=O)S/C(=C\c3cccnc3)C2=O)cc1[N+](=O)[O-]`, the Potency was 11.2 µM (active).

Consider `Cn1nc([N+](=O)[O-])nc1Sc1cccc2cccnc12`, for which the Potency is 7.94 µM (active).

With `O=C(N/C(=C/c1cccc(Br)c1)C(=O)N1CCOCC1)c1ccco1`, the Potency entry is “inactive”.

Turning to `Cc1ccc(C2C=C(c3ccc4c(c3)OCO4)Nc3ncnn32)cc1` (stereo not given), the Potency result is “inactive”.

As for `CCCn1c(/C=C/c2cc[n+](C)cc2)nc2ccccc21`, the Potency result is “inactive”.

`CCOc1ccc(-c2cn3c(n2)sc2cc(C(=O)NCCCN4CCCCCC4)ccc23)cc1`: the Potency is 22.4 µM (active).

`Cc1ccc(SCc2c(C(=O)N/N=C/c3ccoc3)nnn2-c2nonc2N)cc1`: the Potency entry is “inactive”.

For `COC(=O)c1ccc(C(=O)OC)c(NC(=O)Cc2cccs2)c1`, the Potency result is “inactive”.

As for `O=C(OCCOc1ccccc1Cl)c1cc(S(=O)(=O)N2CCCCC2)ccc1N1CCOCC1`, the Potency entry was “inactive”.

Consider `O=C(N/N=C/c1ccc2nccnc2c1)c1ccc(Br)cc1`, for which the Potency entry is “inactive”.

On to `O=C(CSc1cc(Cl)ccc1Cl)NC1CCCc2ccccc21` (stereo not given), for which the Potency entry was “inactive”.

As to `S=C(NCCCN1CCOCC1)NC1CC1`, the Potency result was “inactive”.

For the compound `CCN(CC(O)CON=C1c2ccccc2-c2ccccc21)S(=O)(=O)c1ccc(Cl)cc1` (stereo not given), the Potency is 17.8 µM (active).

Regarding `CC(C)CC1C(=O)N(Cc2cn(Cc3ccco3)nn2)CCS(=O)(=O)N1Cc1ccc(-c2ccc(F)nc2)cc1` (stereo not given), the Potency was 25.1 µM (active).

Take `COc1ccc(C(=O)OCC(=O)N2CCOCC2)cc1S(=O)(=O)N1CCOCC1`: the Potency result is “inactive”.

`COc1cc(/C=C/C(=O)OCC(=O)N2CCC(Cc3ccccc3)CC2)ccc1O`: the Potency result was “inactive”.

Turning to `Cc1cccc(C2=NN(c3ccccc3)[C@H](CO)[C@H]2c2ccc(F)cc2)c1`, the Potency entry is “inactive”.

With `CCOCCCNc1nc2nc3ccc(C)cn3c(=O)c2cc1C(=O)NCC1CCCO1` (stereo not given), the Potency entry was “inactive”.

As to `Cn1c(SC2=CS(=O)(=O)c3ccccc32)nc2ccccc21`, the Potency is 15.8 µM (active).

As for `O=C(CN1C(=O)c2cccc3cccc1c23)NC1CCCCC1`, the Potency result is “inactive”.

For the compound `CC(C)CN(C(=O)CN1CCCCCC1)c1c(N)n(CC(C)C)c(=O)[nH]c1=O`, the Potency result was “inactive”.

For the compound `COc1ccccc1NC(=O)C1=C(C)Nc2nc(SCc3ccccc3)nn2C1c1cccc(O)c1` (stereo not given), the Potency is 31.6 µM (active).

As to `COc1ccc(COC(=O)C2CC(=O)N(Cc3ccccc3)C2)cc1` (stereo not given), the Potency result is “inactive”.

`Cc1cccnc1Nc1nc(-c2ccccn2)cs1`: the Potency was 0.794 µM (active).

As for `CCCN(CC(=O)Nc1ccc(F)c(F)c1F)C(=O)CN1C(=O)NC2(CCCCC2)C1=O`, the Potency result is “inactive”.

Consider `COc1ccc(NC(=O)CSc2c3c(nc4ccccc24)CCCC3)c(OC)c1`, for which the Potency is 39.8 µM (active).

As to `CCc1ccc(-c2cc(C(F)(F)F)n3nc(C(=O)Nc4c(C)nn(Cc5ccc(F)cc5)c4C)cc3n2)s1`, the Potency entry is “inactive”.

Consider `COc1ccc(OC)c(NC(=O)CSc2nc3nc(O)cc(O)c3s2)c1`, for which the Potency entry is “inactive”.

With `Cc1cc2c(cc1C)C(=O)C(=O)N2`, the Potency result was “inactive”.

On to `Cc1ccc(/C=C2\SC(=S)N(CCC(=O)NNC(=O)c3ccncc3)C2=O)cc1`, for which the Potency result was “inactive”.

In the case of `CNC(=O)c1sc(N2N=C3/C(=C\c4ccccc4)CCCC3C2c2ccccc2)nc1C` (stereo not given), the Potency result is “inactive”.

Regarding `CC(C(=O)N1CCCCCC1)c1ccc([N+](=O)[O-])cc1` (stereo not given), the Potency entry was “inactive”.

Turning to `CCCCCCN1C=C/C(=C\C=C(C#N)C#N)c2ccccc21`, the Potency was 20 µM (active).

On to `N#Cc1cc2c(=O)n3ccccc3nc2n(-c2ccccc2Cl)c1=O`, for which the Potency result is “inactive”.

Take `CCOc1ccc(CCN2C(=O)C(=O)N([C@@H](CC(C)C)CN3CCC[C@H]3CN3C(=O)C(=O)NC[C@@H]3Cc3ccccc3)C[C@@H]2Cc2ccccc2)cc1`: the Potency is 25.1 µM (active).

For `CCN(CC)CCNC(=O)c1cc2cc(Br)ccc2s1`, the Potency result was “inactive”.

Turning to `Fc1ccc(NC(=S)N2CCSC2c2cccs2)cc1` (stereo not given), the Potency entry was “inactive”.

As for `Cc1ccc(S(=O)(=O)NCCNc2ccc(Br)c(C)c2)cc1`, the Potency entry was “inactive”.

For the compound `O=C(Nc1nnc(-c2ccc3c(c2)CCCC3)o1)c1ccccc1`, the Potency was 39.8 µM (active).

Consider `CCc1ccc2nc3nc(C)cc(C)c3c(N)c2c1`, for which the Potency result is “inactive”.

As for `CCCCc1c(-c2cccc(Br)c2)ncn1CCc1ccccc1OC`, the Potency was 28.2 µM (active).

For the compound `CC(C)(C)c1nc(SCC(=O)NCc2cccs2)c2ccccc2n1`, the Potency entry was “inactive”.

Take `Cc1ccc(Cc2cnc(NC(=O)/C(C#N)=C/c3ccc(-c4ccc([N+](=O)[O-])cc4)o3)s2)cc1`: the Potency is 22.4 µM (active).

With `Cc1nc2ccccc2nc(C)c1=NOCc1cccc(F)c1`, the Potency entry is “inactive”.

Take `CNc1ccc(Br)cc(C(=O)/C=C/c2cc(OC)ccc2OC)c1=O`: the Potency is 39.8 µM (active).

In the case of `O=C(c1ccco1)[C@@H]1[C@@H]2C(=O)N(c3ccc(F)cc3)C(=O)[C@@H]2[C@H]2C=Cc3ccccc3N21`, the Potency result is “inactive”.

As for `O=c1c(-c2nc3ccccc3s2)cccn1Cc1ccc(Cl)c(Cl)c1`, the Potency entry was “inactive”.

For `COc1ccc(CC(N)c2csc(NC(=O)Nc3ccccc3C(C)(C)C)n2)cc1` (stereo not given), the Potency is 39.8 µM (active).

Consider `Cc1ccc(-c2cc(C(=O)NN3CCOCC3)c3cc(Br)ccc3n2)o1`, for which the Potency entry was “inactive”.

As for `COCc1c(C(=O)N/N=C/c2c[nH]c3ccccc23)nnn1-c1nonc1N`, the Potency entry is “inactive”.

In the case of `Cc1ccc(OCCn2cc(/C=N/NC(=O)c3ccncc3)c3ccccc32)cc1`, the Potency entry was “inactive”.

Turning to `COc1ccc(C[C@H]2CN3C(=NC[C@@H]3Cc3ccccc3)N2CCNC(=O)c2ccc(C)c(Br)c2)cc1`, the Potency was 22.4 µM (active).

Turning to `Clc1ccccc1N1CCN(Cc2ccco2)CC1`, the Potency entry is “inactive”.

With `O=C1N=C(N2CCCCC2)S/C1=C\c1ccc(Br)cc1`, the Potency result is “inactive”.

In the case of `Cc1cc(O)nc2c1c(-c1ccccc1)nn2C`, the Potency result is “inactive”.

As for `C=CCn1c(SCC(=O)NC2CCCCC2)nc2ccccc2c1=O`, the Potency entry is “inactive”.

Take `CC(C)c1cccc(C(C)C)c1N=C(S)Nc1cccc(Cl)c1`: the Potency entry is “inactive”.

For the compound `O=C(O)c1cc(-c2c[nH]c3ccccc23)nc2ccc3ccccc3c12`, the Potency entry is “inactive”.

Take `O=C(O)c1ccc(/N=c2\oc3cc(O)ccc3cc2C(=O)NCc2ccccc2)cc1`: the Potency entry is “inactive”.

Consider `CCC(C)Sc1cccc(-c2nc3cnccn3c2NC2CCCCC2)c1` (stereo not given), for which the Potency entry was “inactive”.

As for `O=C(CC[C@H]1O[C@@H](n2ccc(=O)[nH]c2=O)[C@H](O)[C@@H]1O)N[C@H](Cc1ccccc1)C(=O)NCCCN1CCCC1=O`, the Potency entry was “inactive”.

Consider `Cc1ccccc1CS(=O)(=O)c1ncc(Cl)c(C(=O)Nc2ccc(F)cc2)n1`, for which the Potency was 10 µM (active).

Consider `COc1ccc(/C=C/C(=O)c2ccc3ccccc3c2O)cc1CN1CCOCC1`, for which the Potency entry is “inactive”.

As to `Cn1c2ccccc2c2nnc(NN)nc21`, the Potency entry is “inactive”.

On to `Cc1ccsc1CN(C)CC(=O)NCC(=O)Nc1ccc(F)cc1`, for which the Potency result was “inactive”.

Consider `CC(=O)Cn1c(=O)oc2ccccc21`, for which the Potency entry was “inactive”.

On to `CC(=O)c1ccc(-c2cnc3c(NC=O)cc(-c4ccccc4Oc4ccccc4)cn23)cc1`, for which the Potency entry is “inactive”.

On to `N#Cc1nccc2ccc(OCc3ccc(Br)cc3)cc12`, for which the Potency result is “inactive”.

Turning to `Clc1ccc(-c2nc(N3CCOCC3)nc3ccccc23)cc1`, the Potency result is “inactive”.

In the case of `CCOC(=O)c1cc2c(=O)n3ccccc3nc2n(Cc2ccco2)/c1=N\C(=O)c1cccc(F)c1`, the Potency entry was “inactive”.

With `CCn1ccc2c(OCC(=O)Nc3ccc(C)c(Cl)c3)cccc2c1=O`, the Potency is 39.8 µM (active).

Take `COc1ccc2c(c1)C(=O)N(c1ccc(C)cc1C)C(=O)C2`: the Potency is 35.5 µM (active).
